These results are taken from PMC11062922 (Nature Chemical Biology, 2023).

Each structure is given as a SMILES string.

The subject of one experiment is MAPKAPK2. The arrangement: species or system human, MV4-11 + K-562 + COLO205 + SK-N-BE2 + OVCAR-8. The following applies: read-out: apparent Kd; compound concentrations:100 nM and 1000 nM (sheet 'Samples'); n = 1.
Turning to `COCCNC(=O)c1ccc(-c2cc(C(=O)NC3CC3)cc(F)c2C)cc1` [GW868318X], the potency estimated from few doses was 79.6 nM. As to `Cc1ccc(NC(=O)c2ccnc(N3CCCCC3)c2)cc1-c1ccc(C(=O)NCC2CC2)cc1` [GW775610X], the potency estimated from few doses was 107 nM. In the case of `N#CCn1c(=O)c(Oc2ccc(F)cc2F)cc2cnc(NC3CCOCC3)nc21` [RO5040027-000], the potency estimated from few doses was 3.65 nM. Same read-out and setting: under `Cl.Cn1c(=O)c(Oc2ccc(F)cc2F)cc2cnc(N[C@H]3CC[C@H](O)CC3)nc21` [RO3305413-001] stands 4.66 nM; under `Cl.Cn1c(=O)c(Oc2ccccc2F)cc2cnc(NC3CCOCC3)nc21` [RO3304805-001], 73.7 nM.

Regarding `O=c1[nH]c2nc(NC3CCOCC3)ncc2cc1Oc1ccc(F)cc1F` [RO3310867-000], the potency estimated from few doses is 5.98 nM.

The next experiment has as its system NLK. The arrangement: species or system human, MV4-11 + K-562 + COLO205 + SK-N-BE2 + OVCAR-8. Particulars: read-out: apparent Kd; compound concentrations:100 nM and 1000 nM (sheet 'Samples'); n = 1.
As to `CC(C)Nc1ncc2cc(Oc3ccc(F)cc3F)c(=O)n(C)c2n1.Cl` [RO3309180-001], the potency estimated from few doses is 1490 nM. On the same count and under the same terms, under `CS(=O)(=O)CCCn1c(=O)c(Oc2ccc(F)cc2F)cc2cnc(NC3CCOCC3)nc21` [RO5033700-000] stands 202 nM. As to `Cl.Cn1c(=O)c(Oc2ccc(F)cc2F)cc2cnc(N[C@H]3CC[C@H](O)CC3)nc21` [RO3305413-001], the potency estimated from few doses is 199 nM.

For a further experiment, the system named is PIP4K2C. The arrangement: species or system human, MV4-11 + K-562 + COLO205 + SK-N-BE2 + OVCAR-8. The following applies: read-out: apparent Kd; compound concentrations:100 nM and 1000 nM (sheet 'Samples'); n = 1.
Consider `CC(C)Nc1ncc2cc(Oc3ccc(F)cc3F)c(=O)n(C)c2n1.Cl` [RO3309180-001], for which the potency estimated from few doses was 2100 nM. As for `CS(=O)(=O)CCCn1c(=O)c(Oc2ccc(F)cc2F)cc2cnc(NC3CCOCC3)nc21` [RO5033700-000], the potency estimated from few doses was 796 nM. Same read-out and setting: under `Cl.Cn1c(=O)c(Oc2ccc(F)cc2F)cc2cnc(N[C@H]3CC[C@H](O)CC3)nc21` [RO3305413-001] stands 791 nM. For `O=c1[nH]c2nc(NC3CCOCC3)ncc2cc1Oc1ccc(F)cc1F` [RO3310867-000], the potency estimated from few doses was 781 nM.
